# In PubChem BioAssay (Tox21):
# Results filed as inconclusive are left out. A call without a number means that no potency is given here. Values without a mark were called inactive. Calls of active or inactive are those of the source. The call rests on the fitted dose curve; in most records, active means well fitted cell-killing curve with a large enough effect in the repeat runs; inconclusive means weak or mixed curves; inactive means flat fitted curve, though single readings scatter.
# Assay: qHTS RealTime-Glo MT Cell Viability Assay in HepG2 cells - 8 hour (AID 1224873); further: nearly all actives have a fitted effect of over 55% in size
# Settings: RealTime-Glo luminescence; series mostly up to 76.8 µM
# Excerpt: National Center for Advancing Translational Sciences [NCATS]
# NIH Chemical Genomics Center [NCGC]
# U.S. Environmental Protection Agency [EPA]
# National Institutes of Environmental Health Sciences [NIEHS]
# National Toxicology Program [NTP]
# U.S. Food and Drug Administration [FDA]
# Measure of cell viability is critical in the cell-base assay. Analysis of cell viability is necessary for the characterization of cell responses to cytotoxic drugs and environmental stress. A RealTime-Glo MT Cell Viability Assay to monitor cell viability in real time of continues cell culture during 40 hours of compound treatment was used to screen Tox21 10K library compounds in HepG2 cells. The RealTime-Glo MT Cell Viability Assay is a nonlytic, homogeneous, bioluminescent method to measure cell viability in real time using a simple, plate-based method. The assay involves adding NanoLuc luciferase and a cell-permeant prosubstrate to cells in culture. Viable cells reduce the proprietary prosubstrate to generate a substrate for NanoLuc luciferase. This substrate diffuses from cells into the surrounding culture medium, where it is rapidly used by the NanoLuc Enzyme to produce a luminescent signal. The signal correlates with the number of viable cells, making the assay well suited for cytotoxicity studies.
# Tox21 Assay Protocol Summary:
# The mixture of HepG2 cell suspension and reagents were dispensed at 600cells/6 ul/well in 1536-well tissue culture treated black solid bottom plates using a Multidrop dispenser. After the assay plates were incubated at a 37 C/5% CO2 incubator for 5 hours, 23 nL of compounds dissolved in DMSO, positive and negative controls was transferred to the assay plate by a pintool work station. The plates were incubated at 37 C for 40 hours. The luminescence intensity were measured at 0h, 8h, 16h, 24h, 32h and 40h time points using ViewLux plate reader during compound treatment.
# Potency means the concentration at half of the fitted maximal effect.
SMILES,Potency,"viability change, negative = cytotoxic"
CCCCCCCCCCCCOC(=O)c1ccc(O)cc1,inactive,–
CC(C)OC(=O)C(O)(CC(=O)O)CC(=O)O,inactive,–
COc1c(C)c2c(c(O)c1C/C=C(\C)CCC(=O)OCCN1CCOCC1)C(=O)OC2,inactive,–
Cc1ccc(-c2ccccc2)cc1,inactive,–
O=[N+]([O-])c1ccc(O)cc1C(F)(F)F,inactive,–
CCCCCCC1CCCC(=O)O1 (stereo not given),inactive,–
COC(C)=O,inactive,–
c1cnccn1,inactive,–
CC(C(=O)O)c1ccc2c(c1)[nH]c1ccc(Cl)cc12 (stereo not given),inactive,–
Nc1nc(N)nc(-c2cc(Cl)ccc2Cl)n1,inactive,–
CCN1C(=O)c2ccccc2C1Nc1ccc(OCCN2CCCCC2)cc1 (stereo not given),inactive,–
CCC(=O)OC(=O)CC,inactive,–
CC(=O)c1ccc(C(C)=O)cc1,inactive,–
COc1ccc(NC(=O)CC(C)=O)cc1,inactive,–
C#C[C@]1(OC(C)=O)CC[C@H]2[C@@H]3CCC4=C[C@@H](OC(C)=O)CC[C@@H]4[C@H]3CC[C@@]21C,inactive,–
CN1CCC[C@@H]1CCO[C@](C)(c1ccccc1)c1ccc(Cl)cc1,inactive,–
CC(C)Cn1cnc2c(N)nc3ccccc3c21,–,-0.187% [at 15.8 µM]
CN(C)Cc1cc(C(C)(C)C)c(O)c(C(C)(C)C)c1,inactive,–
O=S(=O)(O)c1ccccc1/C=C/c1ccc(-c2ccc(/C=C/c3ccccc3S(=O)(=O)O)cc2)cc1,inactive,–
CN1CCN2c3ccccc3Cc3ccccc3C2C1 (stereo not given),inactive,–

SMILES,Potency,"viability change, negative = cytotoxic"
C=Cc1ccccc1C=C,inactive,–
CCC(CC)C(C)CCOC(C)=O (stereo not given),inactive,–
CCc1ccc(Br)cc1,inactive,–
CCN(CC)C(=O)c1cc(S(=O)(=O)Cc2ccccc2)c(N2CCC(c3ccccc3)CC2)cc1N(CC)CCN(C)C,17.2 µM (active),–
COC(=O)c1ccccc1OC,inactive,–
O=C(O)CN(CCN(CC(=O)O)CC(=O)O)CC(=O)O,–,-13.2% [at 2.72 µM]
Oc1ccccc1O,inactive,–
O=C(O)c1ccc2cc(C(=O)O)ccc2c1,inactive,–
C=Cc1cccc(C)c1,inactive,–
Oc1c(I)cc(Cl)c2cccnc12,inactive,–
C#Cc1ccc(-c2ccccc2F)cc1,inactive,–
Cl[Si](Cl)(c1ccccc1)c1ccccc1,inactive,–
O=c1[nH]c(=O)n([C@H]2C[C@H](O)[C@@H](CO)O2)cc1F,inactive,–
CCC(C)n1ncn(-c2ccc(N3CCN(c4ccc(OC[C@H]5CO[C@](Cn6cncn6)(c6ccc(Cl)cc6Cl)O5)cc4)CC3)cc2)c1=O (stereo not given in full),inactive,–
CC(C)(c1cc(Br)c(OCC(Br)CBr)c(Br)c1)c1cc(Br)c(OCC(Br)CBr)c(Br)c1 (stereo not given),inactive,–
CC(C)(C)c1ccc(C(O)CCCN2CCC(C(O)(c3ccccc3)c3ccccc3)CC2)cc1 (stereo not given),10.7 µM (active),–
Cc1cc(C(C#N)c2ccc(Cl)cc2)c(Cl)cc1NC(=O)c1cc(I)cc(I)c1O (stereo not given),inactive,–
NC(=O)c1cccc([N+](=O)[O-])c1,inactive,–
Cc1c(F)c(N2CCNC(C)C2)cc2c1c(=O)c(C(=O)O)cn2C1CC1 (stereo not given),inactive,–
CC(C)CCOC(=O)/C=C/c1ccccc1,inactive,–
